Measurements: PubChem BioAssay (Tox21)
Activity calls are given as the source filed them. Where a call stands in place of a potency, no number is given. Calls follow the shape of the full dose curve.

Molecular target: Gonadotropin-releasing hormone receptor (Homo sapiens) (UniProt P30968)
Assay: Human gonadotropin-releasing hormone receptor (GnRHR) small molecule agonists, calcium flux assay in GnRHR-HEK293 cells (AID 1920063); also: nearly all actives have a fitted effect of over 35% in size
Details: calcium flux fluorescence, agonist mode; series mostly up to 57.6 µM
Text: National Center for Advancing Translational Sciences [NCATS]
Division of Preclinical Innovation [DPI]
U.S. Environmental Protection Agency [EPA]
National Institutes of Environmental Health Sciences [NIEHS]
National Toxicology Program [NTP]
U.S. Food and Drug Administration [FDA]
Gonadotropin-releasing hormone receptor (GnRHR) is a G-protein-coupled receptor (GPCR) and acts (through phospholipase C) to increase intracellular inositol trisphosphate and then release intracellular calcium stores. Cell-based GnRHR-Hek293 calcium influx assay is using HEK293 cells that have been genetically engineered to express the human GnRHR, which activity can be measured by calcium signaling. A compound/drug can activate (agonist) GnRHR that can be monitored by levels of intracellular calcium.
GnRHR-HEK293 cells developed by Codex Corp contain human GnRHR reporter gene, which was stably integrated into HEK 293 cells. The compound activation can be detected by fluorescence intensity via calcium flux assay. This cell line has been used to screen the Tox21 10K compound library to identify GnRHR agonists.
GnRHR-Hek293 cells were dispensed at 1500cells/4uL/well in 1536-well black wall/clear bottom plates using a multidrop dispenser. After the assay plates were incubated at a 37 C/5% CO2 incubator for 18 hours, 4 uL of Calcium Dye Solution was added to each well. The plates were incubated at 37 C for 1 hour. For agonist mode, 23 nL of compounds dissolved in DMSO, positive controls or DMSO only was transferred to the assay plate by a pin tool station. The fluorescence intensity in the plates was measured using FDSS 7000EX kinetic plate reader with a filter set of Ex/Em=480/540 for 3 min at 1 sec intervals. Each test compound was measured at 15 concentrations and in triplicates.
Potency is read from the fitted curve at half-maximal effect.

Gonadotropin-releasing hormone receptor (Homo sapiens), sequence (P30968 whole entry, looked up): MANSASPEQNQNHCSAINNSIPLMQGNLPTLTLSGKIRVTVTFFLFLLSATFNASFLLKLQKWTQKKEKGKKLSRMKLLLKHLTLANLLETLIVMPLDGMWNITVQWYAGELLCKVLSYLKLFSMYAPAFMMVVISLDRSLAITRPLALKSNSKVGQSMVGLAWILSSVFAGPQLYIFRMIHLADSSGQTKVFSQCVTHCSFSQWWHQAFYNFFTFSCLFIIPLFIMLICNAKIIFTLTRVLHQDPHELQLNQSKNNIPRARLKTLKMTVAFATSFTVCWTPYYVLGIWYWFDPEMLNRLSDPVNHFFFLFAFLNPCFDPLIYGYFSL

Compound	Potency
C/C=C/C=O	inactive
Cc1cc(C(F)(C(F)(F)F)C(F)(F)F)ccc1NC(=O)c1cccc(I)c1C(=O)NC(C)(C)CS(C)(=O)=O	inactive
C[C@]12C=CC(=O)C=C1CC[C@@H]1[C@@H]2CC[C@@]2(C)[C@H]1CC[C@]2(C)O	inactive
CC(C)CCCCCCCOC(=O)c1ccccc1C(=O)OCCCCCCCC(C)C	inactive
COc1cc(CCN)cc(OC)c1OC	inactive
Cc1ccn2nc(S(=O)(=O)Nc3c(F)cccc3F)nc2n1	inactive
CCN1CCCC1CNC(=O)C(O)(c1ccccc1)c1ccccc1 (stereo not given)	inactive
CCCCC(=O)Cl	inactive
N#CN	inactive
CCCSP(=O)(OCC)SCCC	inactive
CCSC(C)CC1CC(=O)C(/C(CC)=N/OC/C=C/Cl)=C(O)C1 (stereo not given)	inactive
CN(C)[C@@H]1C(=O)C(C(N)=O)=C(O)[C@@]2(O)C(=O)C3=C(O)c4c(O)ccc(Cl)c4[C@@](C)(O)[C@H]3C[C@@H]12	inactive
CC(C)(C)OO	inactive
CCC1(c2ccccc2)C(=O)N(COC)C(=O)N(COC)C1=O	inactive
CCCCN(CCCC)C(=S)[S-].CCCCN(CCCC)C(=S)[S-].[Ni+2]	inactive
IC(I)=C(I)I	inactive
CN1C(=O)COc2c(C(=O)NC3CN4CCC3CC4)cc(Cl)cc21 (stereo not given)	inactive
CC1CCC(C(C)C)C(OC(=O)c2ccccc2N)C1 (stereo not given)	inactive
CCOC(=O)C(SP(=S)(OC)OC)c1ccccc1 (stereo not given)	inactive
C=CC[C@]1(O)CC[C@H]2[C@@H]3CCC4=CC(=O)CCC4=C3C=C[C@@]21C	inactive

Compound	Potency
NC(=O)c1ccc(N)nc1	inactive
[F][Sn]([c]1ccccc1)([c]1ccccc1)[c]1ccccc1	34.7 µM (active)
O=C(NC(=O)c1c(F)cccc1F)Nc1cc(Cl)c(Oc2ncc(C(F)(F)F)cc2Cl)c(Cl)c1	inactive
O=S(=O)(O)C(F)(F)C(F)(F)C(F)(F)C(F)(F)F	inactive
COc1cc(C[C@@H](C)N)c(OC)cc1Br	inactive
O=C1CN=C(c2ccccc2)c2cc(Cl)ccc2N1CC1CC1	inactive
O=C(O)C(O)C(O)C(=O)O (stereo not given)	inactive
CN(C)C1CCCCC1	inactive
O=Cc1ccc2c(c1)OCO2	inactive
C[C@]12CC[C@H](O)C[C@H]1CC[C@@H]1[C@@H]2C[C@@H](O)[C@]2(C)[C@@H](C3=CC(=O)OC3)CC[C@]12O	inactive
COP(=S)(OC)Oc1ccc(S(N)(=O)=O)cc1	inactive
CC(CC(C#N)(c1ccccc1)c1ccccc1)N(C)C (stereo not given)	inactive
CC(C)(COCC1CO1)COCC1CO1 (stereo not given)	inactive
CNC(C)Cc1ccccc1OC (stereo not given)	inactive
N#CCc1ccc(Cl)cc1	inactive
ClCCCCCCCl	inactive
CC(C)(Cl)[N+](=O)[O-]	inactive
O=C(NC(=O)c1c(F)cccc1F)Nc1ccc(Oc2ccc(C(F)(F)F)cc2Cl)cc1F	inactive
O=C(O)CC(Cl)C(=O)O (stereo not given)	inactive
COC(=O)COc1ccc(Cl)cc1Cl	inactive
